Data published in the supplement of paper PMC6555819.

Columns and labels:
Assay in all cases: PBM binding z-score (relative to random genomic background probes); higher = stronger binding; sequences stand for … in GC…GCGATTGACAGCGTAGAATGAAGG
[1] = system: RARb homodimer (NR concentration 270 nM)
Summary of the method: (§1)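 Probes were double-stranded and carried 34-nt variable regions with direct-repeat seeds, single-nucleotide variants, half-site ablations and random human genomic background sequences, printed on custom Agilent 4×180K protein-binding microarrays. Arrays were incubated 1 h with ligand-free nuclear receptor dimers in PBS pH 7.4, 2% milk, 0.02% Triton X-100, 1 mM DTT, 0.2 mg/mL BSA and 0.4 mg/ml salmon testes DNA. Antibodies against each partner (one per run) detected binding, and scanned fluorescence was regression-normalized. Binding z-scores use the random background probes as reference.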

[2] = system: RARg:RXRa (NR concentration 270 nM, RXRa partner concentration 90 nM)
Summary of the method: as §1

[3] = system: RARg homodimer (NR concentration 270 nM)
Summary of the method: as §1

[4] = system: RXRa DBDmut IVT, anti-RXR (DBD mutation: RXRa K156A/R161A, NR concentration 90 nM)
Summary of the method: as §1

[5] = system: RXRa homodimer (NR concentration 180 nM)
Summary of the method: as §1

[6] = system: THRa:RXRa (NR concentration 90 nM, RXRa partner concentration 90 nM)
Summary of the method: as §1

[7] = system: THRa homodimer (NR concentration 90 nM)
Summary of the method: as §1

[8] = system: VDR homodimer (NR concentration 270 nM)
Summary of the method: as §1

Row | Sequence | PBM binding z-score [1] | PBM binding z-score [2] | PBM binding z-score [3] | PBM binding z-score [4] | PBM binding z-score [5] | PBM binding z-score [6] | PBM binding z-score [7] | PBM binding z-score [8]
1 | ATCTCTAGGTAACAGGTTCAGTGAAAGAGAGGAC | 1.15 | 0.818 | 0.667 | 0.757 | 0.828 | 1.58 | 1.34 | 2.78
2 | CCTTCCGGGTCACTCCAGGTTATAGCATCGGAGT | 3.42 | 4.34 | 3.95 | 1.2 | 4.33 | 5.19 | 2.37 | 1.77
3 | CCTACTGGGTCAAGGTCATTGATCAGTCAAAGCA | 4.88 | 5.77 | 5.74 | 2.59 | 5.72 | 4.24 | 3.31 | 4.04
4 | AGTAGCAGGCCAAGTTTGGGTCACTCAAACAAAG | 2.22 | 2.3 | 1.7 | -0.435 | 0.67 | 2.62 | 1.08 | 0.19
5 | ATCTCTAGGGAAAGATAGTTCAGTGAATGCAAAT | 0.675 | 0.502 | 0.656 | 0.0504 | 0.0958 | 0.201 | -0.33 | 0.635
6 | ATCTCAAGGTAAAAGTTCAGTGAATCCCGAGGAT | 2.4 | 2.29 | 1.96 | 0.614 | 2.21 | 1.94 | 0.529 | 1.28
7 | ACTATTACTTGAGACGAGGGCAACCGATAGGTTG | 1.67 | 0.798 | 0.981 | 1.01 | 0.63 | 1.15 | 1.02 | 1.76
8 | GGATCGAGGGCAAAGTTGATAGCATCTGTCGACG | 1.47 | 2.12 | 1.7 | 2.4 | 2.08 | 1.39 | -0.165 | 1.94
9 | CGTCAGAGTTCAAGGTAACGTAACAGAAAGCAGC | 3.02 | 4.6 | 5.3 | 4.91 | 4.35 | 2.74 | 1.04 | 4.53
10 | CGTCCAAGGTCAGAGAGGTCAGTGAATGCCGAGT | 5.19 | 6.25 | 6.97 | 3.52 | 5.73 | 4.19 | 2.86 | 5.68
11 | TGTCAAAGTTAAAAGGTAACGTAAGTATCCACAC | 0.641 | 1.31 | 1.09 | -0.392 | 1.22 | 1.72 | -0.237 | -0.239
12 | CAAACTAGGTCACAGAGGTCATAGTCCGTGCGTA | 5.33 | 6.83 | 7.33 | 3.4 | 7.32 | 4.76 | 3.22 | 7.02
13 | ATGCCAAGGTGATCGTGAGGTCGTTGATACTAAC | 1.42 | 2.12 | 0.718 | 0.41 | 1.52 | 3.54 | 2.25 | 2.53
14 | CCTTACTGGTCACTCCAGGTTATAGCATCGGAGT | 1.42 | 0.885 | 1.32 | 0.271 | 0.519 | 3.26 | 1.03 | 0.805
15 | CATACAGGGCCAGCTAGGCCAGAGTAGGGACGGC | -0.0405 | 0.0438 | 0.566 | -1.28 | -0.173 | -0.0247 | -0.492 | -0.491
16 | ATCTCTAGATAAAAGTTCAGTGAATCCCGAGGAT | 2.21 | 1.29 | 1.8 | 0.614 | 0.778 | 0.538 | -0.209 | 1.35
17 | CAAACTATGTCACAGAGGTCAAAGTCCGTGCGTA | 4.82 | 5.68 | 5.01 | 2.12 | 6.58 | 3.83 | 1.89 | 4.59
18 | CGAACTAGGTTATCCAGGACAGTGAATACATTGA | 0.559 | 0.544 | 1.04 | 0.958 | 0.343 | 2.45 | 1.19 | 0.455
19 | CCGACTGGGGCAGGAAGGTTACCATACCATCCGG | 1.15 | 0.592 | 0.687 | -1.31 | 0.585 | 0.142 | -0.486 | -0.24
20 | CATGCTAGGTCATGGTCAGCTAATCTACAGTATG | 3.06 | 3.95 | 4.67 | 1.74 | 3.06 | 2.87 | 1.06 | 0.15
21 | GCTTGTAGATCAAGGTTAGGAAAGACTAAGCTAA | -0.185 | -0.139 | -0.0948 | -0.199 | 0.0572 | 0.576 | -0.327 | -0.0771
22 | CGTCAAAGTTCACGGTAACGTAACAGAAAGCAGC | 4.26 | 6.31 | 7.19 | 4.62 | 6.17 | 2.38 | -0.36 | 4.02
23 | ACTATAAGTTGACTTAGGGCAACCGATACGACGC | 1.03 | 1 | 1.11 | 0.718 | 0.692 | 2.4 | 0.322 | 0.647
24 | ATCGAAAGGTGGTGAGGTGAGTATACAGAAAGGC | 1.13 | 0.717 | 0.846 | -0.654 | 0.748 | 1.8 | 1.23 | 0.366
25 | AGACTGAGGTTACCAAAGATCAGGGAAACGCTTG | 0.774 | 2 | 1.59 | 0.709 | 2.5 | 2.7 | 0.552 | 0.497
26 | ATCGAAAGGTCGAGGTGAGTCTAGAGAAAGGGAA | 2.89 | 4.34 | 4.48 | 0.715 | 4.46 | 3.01 | 0.76 | 0.695
27 | CGTCCTAGGTCAGCAGGTCAGTGAAAGCGACGTG | 4.37 | 4.95 | 5.41 | 0.595 | 3.21 | 2.88 | 1.1 | 0.285
28 | GCAAGCAGGCCATTTGGGTCACTCAATGACGGGC | 1.76 | 0.948 | 1.18 | -0.0801 | 0.769 | 1.79 | 0.53 | 0.402
29 | AGTCAAAGTTCATCTATGTAACGTAAGATATGCT | 3.77 | 5.2 | 6.01 | 4.69 | 4.74 | 1.92 | -0.492 | 4.62
